SMILES strings stand for the structures. A number with no mark means an inactive call.

This assay can be described thus: MM1S myeloma cell viability, profiling panel, resazurin fluorescence, basal, 24 h, PK04 Diversity Set (AID 1174).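 Further: MM1S multiple myeloma cell line; test concentration not given here.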 To be noted: higher = more signal, called active from +8 up or from −8 down. In general terms: Alamar Blue is a resazurin reagent that responds to reducing activity.
Take `N#Cc1ccc(NN2C(C(O)c3ccccc3)C=CC3C(=O)N(c4ccccc4)C(=O)C32)cc1` (stereo unspecified): the z-score is -0.0476.
With `O=C(NCc1ccccc1)[C@]1(Cc2ccccc2)N=C(c2ccc(OCCCO)cc2)O[C@@H]1c1ccccc1`, the z-score was -1.91.
The value for `CC(C)CCC[C@@H](C)[C@H]1CC[C@@]2(C)C3=C(CC[C@]12C)[C@@]1(C)CC[C@H](OC(=O)C(C)(C)C)C(C)(C)C1CC3` (stereo partly specified) was 0.0609.
The value for `NC(=O)NCC#Cc1ccc2c(c1)[C@]1(C(=O)N2)[C@H](c2ccc(OCCO)cc2)N2[C@H](c3ccccc3)[C@H](c3ccccc3)OC(=O)[C@H]2[C@@H]1C(=O)N1CCCCCCC1` was -0.476; that for `[N-]=[N+]=Nc1ccccc1[C@H]1OC(c2ccc(OCCCO)cc2)=N[C@@]1(Cc1ccccc1)C(=O)NCc1ccccc1` was -3.89.
Turning to `COCCOC(=O)N1C(=O)[C@@]2(c3cc(C#CCC(C(=O)OC)C(=O)OC)ccc31)[C@H](C(=O)N1CCCCCCC1)[C@H]1C(=O)O[C@H](c3ccccc3)[C@H](c3ccccc3)N1[C@@H]2c1ccc(O)cc1`, the z-score is 1.09.
The value for `C=CC[C@]1(C(=O)NCC(O)CO)N=C(c2ccc(OCCCO)cc2)O[C@H]1c1ccccc1N=[N+]=[N-]` (stereo partly specified) was -0.302; that for `O=C(Nc1cc(Br)ccc1C(=O)NCc1cccc(O)c1)c1ccccc1` was -0.407.
The figure for `CC1CC/C=C\[C@H]2OC34C=CCN(c5ccc(Cl)cc5)C(=O)[C@H]3N(C(CO)C(C)C)C(=O)[C@]4(C)C2C(=O)O1` (stereo partly specified) is 0.0849.
The figure for `CC1=C2[C@@H](CCc3ccccc3)OB(O)C[C@@H]2[C@@H]2C(=O)C=CC(=O)[C@@H]2C1` is -1.06; for `[N-]=[N+]=NCc1ccccc1C[C@]1(C(=O)NCCN2CCOCC2)COC(c2ccc(OCCCO)cc2)=N1` it is -1.28; for `COc1ccc(CCNC(=O)[C@@H]2c3ccccc3C(=O)N(Cc3ccccc3)[C@H]2c2ccc(CO)cc2)cc1` it is -2.71.
Take `C=CC[C@@]1(C(=O)NCC(O)CO)N=C(c2ccc(OCCCO)cc2)O[C@@H]1c1ccccc1` (stereo partly specified): the z-score was 0.552.
`CO[C@H]1O[C@H](CO)[C@@H](OC(=O)Nc2cccc(F)c2)[C@H](OC(=O)Nc2ccc3c(c2)OCO3)[C@H]1OC(=O)Nc1ccc2c(c1)OCO2`: the z-score is -1.53.
The figure for `COc1ccc(C#Cc2ccc3c(c2)[C@]2(C(=O)N3)[C@H](c3ccc(OCCO)cc3)N3[C@H](c4ccccc4)[C@H](c4ccccc4)OC(=O)[C@H]3[C@@H]2C(=O)N2CCN(c3ncccn3)CC2)cc1` is 1.48; for `COCC(=C=CC[C@@H](O)c1ccccc1OCCO)C[C@@H](O)c1ccccn1` it is -0.249.
With `CCCN1C(=O)[C@@]2(Cc3ccccc3)N=C(c3ccc(OCCCO)cc3)O[C@H]2c2ccccc21`, the z-score was -1.66.
On to `NC(=O)NCC#Cc1ccc2c(c1)[C@]1(C(=O)N2)[C@H](c2ccc(OCCO)cc2)N2[C@H](c3ccccc3)[C@H](c3ccccc3)OC(=O)[C@H]2[C@@H]1C(=O)N1CCN(c2ncccn2)CC1`, for which the z-score is 0.963.
The value for `C=CCC(OC(C)=O)[C@@H]1[C@@H](N(Cc2cccc3ccccc23)C(=O)c2ccc(C)cc2)c2cc(OCCCO)ccc2N1C(=O)c1ccc2ccccc2c1` (stereo partly specified) was 1.27.
The value for `COc1ccc([Si](C)(C)[C@@H]2[C@@H](CC(=O)N(CCO)Cc3ccccc3)O[C@]3(C(=O)N(Cc4ccc(N5CCOC5=O)cc4)c4ccccc43)[C@H]2C)cc1` was -1.85.
The figure for `COc1ccccc1CN1C(=O)c2ccccc2[C@](Cc2ccccc2I)(C(=O)NCCN2CCOCC2)[C@@H]1c1ccc(CO)cc1` is -0.914.
In the case of `CN(C)CCCN1C(=O)[C@@]2(Cc3ccccc31)c1ccccc1C(=O)N(Cc1ccccc1)[C@H]2c1ccc(CO)cc1`, the z-score is 1.04.
The value for `Cc1ccc(S[C@]2(C(=O)O)CC(=O)N(Cc3ccccc3C(F)(F)F)[C@@H]2c2ccc(CO)cc2)cc1` was 0.478.
The figure for `CCOC(=O)C1=CC[C@@H](c2ccccc2)N(S(=O)(=O)c2ccc(C)cc2)[C@H]1C=C(C)C` is -0.85.
For the molecule `COCCOC(=O)N1C(=O)[C@@]2(c3cc(C#CCNC(N)=O)ccc31)[C@H](C(=O)N1CCCCCCC1)[C@H]1C(=O)O[C@H](c3ccccc3)[C@H](c3ccccc3)N1[C@@H]2c1ccc(OCCO)cc1`, the z-score was -0.237.
Turning to `CC(C)CNC(=O)[C@@]1(C)c2ccccc2C(=O)N(Cc2ccccc2)[C@H]1c1ccc(CO)cc1`, the z-score was -0.0059.
The figure for `C=CCC(OC(C)=O)[C@@H]1[C@@H](N(Cc2ccc(-c3ccccc3)cc2)C(=O)c2cccc3ccccc23)c2cc(OCCCO)ccc2N1C(=O)c1ccc2ccccc2n1` (stereo partly specified) is 0.0319; for `COc1ccc([Si](C)(C)[C@@H]2[C@@H](CCO)O[C@]3(C(=O)N(Cc4ccccc4)c4ccc(N5C(=O)COc6ccccc65)cc43)[C@H]2C)cc1` it is -0.657.
The figure for `C=C(COC)/C(=C/C[C@@H](OC(=O)c1ccncc1)c1cccc(OCCO)c1)c1cc(C(=O)OC)ccc1OC` is -0.477; for `O=C1NC(=O)C2C1C=CC(C(O)c1ccc3c(c1)OCO3)N2Nc1ccc(Cl)cc1Cl` (stereo unspecified) it is -1.33.
The value for `[N-]=[N+]=NCc1ccccc1C[C@@]1(C(=O)NCCN2CCOCC2)N=C(c2ccc(OCCCO)cc2)O[C@@H]1c1ccccc1CN=[N+]=[N-]` was -0.982.
`C[N+](C)(C)CCCCCCNC(=O)[C@@H]1C[C@@H]2C(=O)NCC(=O)N2[C@@H]1c1ccc(O)cc1`: the z-score was 0.562.
The value for `COC(=O)[C@@]1(Cc2ccccc2N=[N+]=[N-])N=C(c2ccc(OCCCO)cc2)O[C@H]1c1ccccc1` was -7.63; that for `COCCOC(=O)N1C(=O)[C@@]2(c3cc(C#Cc4ccc(OC)cc4)ccc31)[C@H](C(=O)N1CCc3cc(OC)c(OC)cc3C1)[C@H]1C(=O)O[C@H](c3ccccc3)[C@H](c3ccccc3)N1[C@@H]2c1ccc(OCCO)cc1` was -0.12; that for `O=C1O[C@H](c2ccccc2)[C@H](c2ccccc2)N2[C@H]1[C@@H](C(=O)N1CCCCCCC1)[C@]1(C(=O)Nc3ccc(C#CCCO)cc31)[C@H]2c1ccc(OCCO)cc1` was 0.332.
The value for `CCCC[C@H]1OB(O)C[C@H]2C1=C(COc1ccccc1)Cn1c(=O)n(-c3ccccc3)c(=O)n12` was -0.0638.

The record behind these values is PubChem BioAssay.
